Screening data deposited in PubChem BioAssay by The Scripps Research Institute Molecular Screening Center.
FBW7 activator: human FBW7 E3 ligase activation, primary screen; normalized activity (activation), % at 26.1 µM; AlphaScreen FBW7–phospho-cyclin E peptide binding, activator screen; Q969H0; AID 1259310; actives 0.13% (n = 650,000); in the data active means normalized activity above about 1.9%;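 further: purified mutant Fbw7 with reduced substrate affinity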
Target sequence (Q969H0 whole entry, looked up): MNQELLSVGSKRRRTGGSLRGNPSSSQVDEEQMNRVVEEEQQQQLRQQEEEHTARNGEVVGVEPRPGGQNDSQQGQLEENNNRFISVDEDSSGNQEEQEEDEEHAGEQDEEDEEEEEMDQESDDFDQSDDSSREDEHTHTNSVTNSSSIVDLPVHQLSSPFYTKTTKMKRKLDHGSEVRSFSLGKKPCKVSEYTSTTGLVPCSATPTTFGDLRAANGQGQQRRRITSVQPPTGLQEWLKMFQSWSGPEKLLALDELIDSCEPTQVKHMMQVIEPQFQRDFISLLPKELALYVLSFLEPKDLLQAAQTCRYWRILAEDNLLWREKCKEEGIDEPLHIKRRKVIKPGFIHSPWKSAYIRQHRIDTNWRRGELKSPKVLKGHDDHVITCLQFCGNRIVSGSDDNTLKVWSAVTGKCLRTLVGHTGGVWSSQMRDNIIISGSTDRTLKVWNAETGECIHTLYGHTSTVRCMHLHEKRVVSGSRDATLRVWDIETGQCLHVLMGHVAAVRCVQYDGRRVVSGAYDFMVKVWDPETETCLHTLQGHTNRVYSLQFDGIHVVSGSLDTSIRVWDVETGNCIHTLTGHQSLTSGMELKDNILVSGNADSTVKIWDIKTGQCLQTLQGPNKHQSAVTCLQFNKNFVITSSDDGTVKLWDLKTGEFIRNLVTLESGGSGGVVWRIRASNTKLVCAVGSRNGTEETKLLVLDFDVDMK
GPR151 activ: human GPR151 activation. PathHunter beta-arrestin GPR151 cells, luminescence. activation, % at 11.2 µM. AID 1508602. actives 1% (n = 650,000); in the data active means activation above about 4.9%;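 further: 0% = median of compound wells and 100% = cells with positive control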
TEAD-YAP inh: TEAD-YAP interaction inhibition | HEK-TIYL cells, TEAD-Gal4/YAP UAS-luciferase luminescence | inhibition, % at 9.12 µM | actives 1.4% (n = 640,000); in the data active means inhibition above about 32%;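 further: 0% = median of test compound wells and 100% = reference inhibitor wells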
MITF primary: human MITF inhibition, primary screen. O75030. AlphaScreen MITF homodimerization, bead proximity signal. inhibition, % at 2.6 µM. actives 0.91% (n = 650,000); in the data active means inhibition above about 50%;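 further: 0% = vehicle wells with protein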
MITF inh conf: confirmation of human MITF inhibitors. shares compounds with MITF primary. AlphaScreen MITF homodimerization, biotin/His-MITF beads. inhibition, % at 2.6 µM. actives 16% (n = 4,700);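 active means inhibition above a cutoff derived from the DMSO control wells, cut at about 28% in these data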;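 further: 0% = MITF dimer wells with DMSO only; inhibitors lower the bead chemiluminescence by keeping MITF from dimerizing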
AlphaScreen DR: counter-screen: compounds optically interfering with AlphaScreen. shares compounds with MITF primary. AlphaScreen optical interference counterscreen, cell-free. IC50, µM. actives 6% (n = 480). AID 1259373; call rule not given here
AS interf ctr: counter-screen: compounds optically interfering with AlphaScreen; LysRS AlphaScreen counterscreen, signal interference, triplicate; actives 7.6% (n = 4,700); shares compounds with MITF primary; inhibition, % at 2.6 µM;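 active means inhibition above a cutoff derived from the DMSO control wells, cut at about 30% in these data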
* hit, by the source's call; nt = no result shown; ! = a repeat was not active. Only some compounds are listed: those with a hit (about 3.5% of all), similar ones and a draw of the others.

SMILES	FBW7 activator	GPR151 activ	TEAD-YAP inh	MITF primary	MITF inh conf	AS interf ctr	others
CCOC(=O)c1[nH]c(C)c(CNc2cccc(F)c2)c1C	0.1	1.0	2.6	-12.2	nt	nt
COc1cc(NC(=O)c2ccc3nc(-c4ccccc4)sc3c2)cc(OC)c1OC	0.2	1.9	-1.1	67.6*	6.2	5.2
Nc1c(/C=C2\C=C(Br)C=CC2=O)c(=O)nc2sc(C3CCCCC3)nn12	0.1	-0.8	-1.2	-11.1	nt	nt
CCOc1cccc(OCCOCCNC(C)(C)C)c1	-0.2	-0.9	2.7	66.6*	1.6	3.9
COc1ccc(-c2noc(N3CCCC(C(=O)N4CCCc5ccccc54)C3)n2)cc1 (configuration not stated)	0.0	4.0	16.9	0.0	nt	nt
O=C1CCCN1CCCNc1nc(NC2CCN(Cc3ccccc3)CC2)nc2c1ncn2CCN1CCCC1=O	-0.1	0.6	1.5	-1.6	nt	nt
CCOC(=O)c1ccc(NC(=O)CC2C(=O)N(c3ccc(F)cc3)C(=S)N2CCc2ccc(OC)c(OC)c2)cc1 (configuration not stated)	-0.1	0.2	12.1	72.2*!	-6.6	-4.0
Cc1cc(NCCc2ccccc2)nc(-c2ccccc2O)n1	0.2	0.4	-20.6	82.4*	-21.6	-0.4
CCOc1ccc(CN(CCc2ccc3c(c2)OCO3)Cc2cccc3ccccc23)cc1	0.5	-1.2	-2.4	52.5*	-5.2	-8.7
COC(=O)C(C)n1c(=O)c2c(nc3n(-c4cc(C)cc(C)c4)c(C)c(C)n23)n(C)c1=O (configuration not stated)	0.0	0.4	11.6	-11.2	nt	nt
Cc1cc(Br)ccc1OCCOCCNC(C)(C)C	0.0	-1.6	5.5	62.9*	4.3	-0.6
CCOC(=O)CN1CCC(Cn2cnc3ccccc32)CC1	-0.4	0.3	16.7	79.2*	6.9	17.3
CC(=O)c1cccc(NC(=O)COc2ccc(Cl)c(C)c2)c1	-0.1	0.3	-8.7	6.8	nt	nt
COc1cc(C(=O)Nc2ccc(O)cc2C)cc(OC)c1OC	0.1	-0.6	-0.7	12.0	nt	nt
CCCOc1ccc(C(=O)Nc2cccc(-c3nc4ncccc4o3)c2)cc1	0.1	-0.1	-0.2	69.4*	13.2	15.6
CC1(C)CC(=O)C2=C(C1)NC1=C(C(=O)c3ccccc31)C2c1ccc(F)cc1 (configuration not stated)	-0.2	-1.4	25.9	17.1	nt	nt
COc1cccc(OC)c1C(=O)N1CCN(Cc2ccccc2C)CC1	0.3	-0.7	0.5	71.2*	7.6	-6.4
CC1CCC(=NNc2nc3ccccc3[nH]2)CC1 (configuration not stated)	0.2	1.1	-19.9	41.6	nt	nt
FC(F)(F)c1ccccc1CN1CCN(C2CCCC2)CC1	-0.1	3.1	6.1	64.3*	-4.5	-1.6
O=C(CN1CCN(C2CCCCC2)CC1)Nc1ccc(C(=O)N2CCOCC2)cc1	1.1	-0.8	-0.9	56.4*	9.5	13.3
Cc1ccc([N+](=O)[O-])cc1NC(=O)c1c(-c2c(Cl)cccc2Cl)noc1C	-0.2	-0.7	-7.8	-10.1	nt	nt
O=C(O)c1cc2n(n1)C(C(F)(F)F)CC(c1ccc3c(c1)OCO3)N2 (configuration not stated)	0.0	-0.1	-3.7	-9.5	nt	nt
COC(=O)c1ccc(NC(=O)CCC(=O)Nc2ccc(C(=O)OC)cc2)cc1	-0.1	-0.5	3.2	9.1	nt	nt
Cn1cccc1CN1CCN(Cc2ccco2)CC1	0.1	0.8	-9.6	68.6*	2.4	10.0
COc1cccc(-c2noc(C3CCCN(C(=O)c4cccc(OC)c4OC)C3)n2)c1 (configuration not stated)	-0.1	2.3	-1.2	5.5	nt	nt
SMILES	FBW7 activator	GPR151 activ	TEAD-YAP inh	MITF primary	MITF inh conf	AS interf ctr	others
O=C1CCC(CCC(=O)N2CCOc3ccccc3C2)(Cc2ccco2)N1 (configuration not stated)	0.1	-0.6	2.3	-15.2	nt	nt
O=C(O)c1cc(C(=O)O)cc(N2C(=O)c3ccc(Oc4ccc([N+](=O)[O-])cc4)cc3C2=O)c1	0.1	-0.1	-10.4	8.2	nt	nt
COc1cc(CN2CCN(S(=O)(=O)c3ccc(F)cc3)CC2)cc(OC)c1OC	0.0	1.7	6.4	51.5*	-1.9	6.7
CCNc1nc(OC)nc(Oc2ccc(=O)n(-c3ccccc3)n2)n1	-0.1	-0.4	3.3	0.2	nt	nt
CN1NC2(CCCC2)NC1=S	0.0	0.6	-4.7	-6.8	nt	nt
Cc1ccc(C)c(CN2CCN(CCOCCO)CC2)c1	-0.1	-0.8	-1.2	80.8*	17.1	7.5
Clc1ccc(OCC#CCn2ccnc2)cc1	0.3	2.2	4.6	58.3*	23.4	16.2
O=C1NC(=O)/C(=C\c2cccn2-c2ccc(C(=O)O)cc2)N1	-0.1	-0.8	13.0	66.1*	9.1	-5.2
CS(=O)(=O)N1CCN(Cc2cccc(Br)c2)CC1	-0.3	0.9	-11.6	62.9*	13.9	15.0
O=C(CNC1CCCCC1)Nc1ccc(C(=O)N2CCCCC2)cc1	0.3	0.4	0.3	53.0*	6.7	13.5
O=c1[nH]c2ccc(S(=O)(=O)NCCO)cc2[nH]1	-0.1	-0.6	3.3	1.7	nt	nt
COc1cccc2sc(N3CCN(c4nc5ccccc5s4)CC3)nc12	0.0	1.6	-3.5	6.2	nt	nt
Cc1nc(-c2ccc(NC(=O)c3cc4cc(Br)cc(Br)c4oc3=O)cc2)cs1	0.5	0.3	4.4	0.0	nt	nt
CCOC(=O)c1[nH]c(C)c(CNc2ccccc2)c1C	-0.1	-0.9	2.2	60.0*	27.3	12.1
COc1ccc(C2CC(=O)N3C(=C2C#N)SCC3(O)c2ccc(F)cc2)cc1OC (configuration not stated)	0.0	0.1	0.4	4.3	nt	nt
CCOc1ccccc1OCC(=O)N/N=C/c1ccc(O)c([N+](=O)[O-])c1	-0.2	0.3	55.3*	-0.2	nt	nt
CCC(=O)Nc1ccc(C2=NNC(=Nc3ccc(C)cc3)SC2)cc1	0.0	0.5	-6.7	16.4	nt	nt
COc1cc(C(=O)N2CCN(Cc3cccc(F)c3)CC2)cc(OC)c1OC	-0.2	-1.2	-2.6	53.6*	7.1	2.1
CS(=O)(=O)N1CCN(c2ccc(-c3ccccn3)nn2)CC1	-1.1	-3.4	-24.6	87.4*	107.3*	100.6*
CSc1ccc(CN2CCN(CC3CC4C=CC3C4)CC2)cc1 (configuration not stated)	-0.2	0.2	0.6	62.2*	-2.6	3.6
C=CCc1cc(C)ccc1OCCNC(C)C	0.0	-0.1	10.3	87.6*	-19.4	-3.0
CN1C(=O)[C@H]2CN(C(=O)NCc3ccccc3)CCN2C(=O)[C@@H]1Cc1ccccc1	0.6	0.0	3.0	80.4*	68.2*	-2.7	AlphaScreen DR=>6.48
CCn1c(NC(C)=O)c(-c2ccc(OC)cc2)c(=O)c2ccccc21	0.4	-0.3	0.0	-14.6	nt	nt
COc1ccc(C(=O)NCC2CCN(c3ccc(S(=O)(=O)N(C)C)cc3)CC2)cc1	0.0	-0.4	14.6	13.4	nt	nt
COCCNc1ccc2ncc(-c3cccc(C(F)(F)F)c3)n2n1	0.1	0.3	5.0	64.7*	6.4	15.3
CCOc1ccc(NC(=S)NC(=O)/C=C/c2ccco2)c([N+](=O)[O-])c1	0.0	1.1	5.7	3.9	nt	nt
CCCCCCOc1ccc(C(=O)O)cc1	-0.1	-4.5	-0.1	-27.4	nt	nt
CCn1cnc2sc(C(=O)Nc3ccc(C)c(Cl)c3)c(C)c2c1=O	0.0	0.3	-25.6	-8.8	nt	nt
